Screen size: about 69,000 compounds; about 8,600 (12%) showed an effect of 50% or more. For the sample, strong results were picked, then their nearest neighbours and some compounds at random.

The subject of this assay is Plasmodium berghei. Description: Screen against P. berghei liver stage (PbLuc), transformed with Luciferase, at 10uM. In kind it is functional, HepG2. The following applies: tested at 10 uM.
Regarding `CN1C(=O)CC(c2ccccc2)C12CCN(CC1CCOCC1)CC2` (configuration not stated), the INHIBITION was determined as -7.28%.
Regarding `Cc1ccc(C(=O)N2CC[C@@]3(C[C@@H](NS(C)(=O)=O)CCO3)C2)s1`, the INHIBITION stood at 50.9%.
As for `c1cnc(-c2nn3c(CN4CCOCC4)nnc3s2)cn1`, the INHIBITION turned out to be 4.35%.
On to `Cc1cc(C)nc(C2CCN(c3ccncn3)C2)n1` (configuration not stated), for which the INHIBITION is on record as 36.9%.
On to `CC(C)(O)c1cn(C[C@H]2C[C@@H]3CCN2C[C@@H]3C(=O)N2CCOCC2)nn1`, for which the INHIBITION came to -0.473%.
For `c1cnc(N2CCCC3(CN(CC4CCOCC4)CCO3)C2)cn1` (configuration not stated), the INHIBITION came to -36%.
Under `Cc1noc(CN2CC=C(c3cnn(C4CCS(=O)(=O)C4)c3)CC2)n1` (configuration not stated) stands 1.98%; under `O=C(CCn1cncn1)N1CCC2(CC1)[C@H](O)C[C@@H]2OCCO`, 12.7%; under `N#CCCN(C(=O)CN1CCCC1c1cccs1)c1ccccc1F` (configuration not stated), 13.833%.
`Cc1cc(C)n(-c2cncc(NCCNC(=O)c3cccnc3)n2)n1`: the INHIBITION turned out to be 31.9%.
`O=C([C@@H]1CCO[C@@H]2CCN(CC3CC3)C[C@H]21)N1CCCC1`: the INHIBITION was found to be 57.5%.
For the compound `CNc1cc(N2CCCC2CNCc2cccc(C(N)=O)c2)ncn1` (configuration not stated), the INHIBITION came to 39.5%.
In the case of `O=C(CCn1ccnc1)N1CCCC(n2cncn2)C1` (configuration not stated) it was 49%; in that of `CC(C)CCNC(=O)c1ccc(Cl)c(NS(C)(=O)=O)c1`, 54.4%; in that of `OC(CNCCn1cccn1)c1ccc(Br)cc1` (configuration not stated), 25.6%.
Under `COC(=O)N1CCC(NC(=O)c2cc(S(N)(=O)=O)ccc2C)CC1` stands 14.6%; under `CC(C)CNC(=O)C1=NOC2(CCN(Cc3cccc(C#N)c3)C2)C1` (configuration not stated), 20.6%.
As to `Cc1cc(C2CCCN2Cc2ccn(C)c(=O)c2)on1` (configuration not stated), the INHIBITION is 20.1%.
Turning to `Cc1ccc(S(=O)(=O)N2CCN(C)c3ccncc32)cc1F`, the INHIBITION was determined as 41%.
Take `O=C(O)[C@]12CCCN(CC3CCOC3)C[C@H]1CN(c1ncccn1)C2` (some centres not stated): the INHIBITION stood at 53.9%.
As to `Cc1ncc(CNC(=O)N(C)Cc2ccc([S+](C)[O-])cc2)s1` (configuration not stated), the INHIBITION is 40.5%.
Under `Cc1ccoc1C(=O)NC1CCN(Cc2cccc3ccccc23)CC1` stands 56.4%; under `CC(C)c1nnc2n1CC(CNCc1ccsc1)CC2` (configuration not stated), 5.85%; under `CS(=O)(=O)c1cn[nH]c1C1CCCCN1C(=O)Cc1cccnc1` (configuration not stated), -5.71%.
For `CC[C@H](C)[C@H](N)C(=O)N1CC(=O)c2sc(Nc3ccc(F)cc3)nc2C1`, the INHIBITION stood at 14.5%.
Turning to `Cc1nc(C)n(C2CCCN(C(=O)c3sccc3C)C2)n1` (configuration not stated), the INHIBITION is reported as -19.6%.
In the case of `Cn1ccnc1C(=O)N[C@@H]1CN(Cc2cccs2)[C@@H]2CCCO[C@@H]21` it was 22.2%.
For `Cc1cnc(C(=O)N2Cc3ccccc3OC3(CCOCC3)C2)cn1`, the INHIBITION was -6.92%.
In the case of `Cc1csc(NC(=O)CN2CCC(c3ccnn3CCO)CC2)n1`, the INHIBITION worked out at 66%.
Under `Cc1nc(N)cc(C2CCN2CCOc2ccccc2)n1` (configuration not stated) stands -0.232%; under `CCN1C(=O)C2(CCOCC2)c2cc(NC(=O)c3cnccn3)ccc21`, -28.8%.
As for `Cc1ccc(-c2nc(CN3CCCC(Cn4cncn4)C3)cs2)o1` (configuration not stated), the INHIBITION was -7.35%.
Consider `C[C@@]1(O)CCN(Cc2cc[nH]n2)C[C@H]1Oc1cccc(F)c1`, for which the INHIBITION is 66.4%.
In the case of `CCc1cnc(CN(C)C2CCN(CCNS(=O)(=O)CC)C2)o1` (configuration not stated), the INHIBITION is -42%.
As to `CC(C)n1[nH]c(=O)c2c1NC(=O)CC2C1CCCCC1` (configuration not stated), the INHIBITION worked out at -25.6%.
As for `CCc1nnc2n1CCN(CC(=O)N(CC)C1=CCCCC1)C2`, the INHIBITION amounted to 24.6%.
As for `CCOCCSc1nnc(-c2cn(CC)nc2OCC)n1C`, the INHIBITION is on record as 1.95%.
With `N#Cc1cc2cc(Cl)cnc2nc1O`, the INHIBITION is reported as -26.3%.
In the case of `CCc1noc(C(C)N2CCC(N3CCCC3)CC2)n1` (configuration not stated) it was 50.4%.
For the compound `CC(C)c1cc(CN2CCNCC2)no1`, the INHIBITION is 30.8%.
Under `Cc1cc(NCc2cc3n(n2)CCCN(S(C)(=O)=O)C3)ncn1` stands -9.86%; under `CC(CNC(=O)CCc1ccco1)N1CCc2sccc2C1` (configuration not stated), 42.5%; under `COc1ncccc1CN1C[C@H]2C[C@@H](C(=O)NCC3CC3)N(C)[C@H]2C1`, 29.7%.
In the case of `CCN(Cc1ccccn1)Cc1cc(Cl)ccc1OC` it was 39.1%; in that of `CSc1ccc(NC(=O)Nc2ccc3c(c2)N(S(C)(=O)=O)CC3)cc1`, 49%.
On to `Cc1cc(CN2C[C@@H](C)[C@@]3(CCN(C)C3=O)C2)oc1C`, for which the INHIBITION came to 65.9%.
Under `CCn1nc(C)c(NC(=O)CN2CC[C@H](CO)[C@@H](O)C2)c1C` stands 10.6%; under `CC1CCN(C(=O)c2occc2COc2cccc(C#N)c2)CC1`, -122%.
As for `Cc1nccn1CCC1CCCCN1C(=O)c1ccc2[nH]nnc2c1` (configuration not stated), the INHIBITION worked out at -5.29%.
On to `O=C(CN1CCCC(c2ccn[nH]2)C1)N1CCCc2ccccc21` (configuration not stated), for which the INHIBITION stood at 21.8%.
Under `COCCC(=O)N1CC2(CCN(Cc3ccncc3)CC2)C1` stands 47.4%.
Take `Cc1ccc(C(=O)NCCC2CN(c3cnn(C)c(=O)c3)CCO2)s1` (configuration not stated): the INHIBITION is recorded as 24.7%.
On to `CC(C)C1=NOC2(CCN(C(=O)C3CCCC3)CC2)C1`, for which the INHIBITION came out at 20.9%.
In the case of `CC(C)N(Cc1ccccc1)C(=O)NCCNC(=O)c1cccnc1` it was -17.8%.
For the compound `CCNc1ncc(C(=O)NC(c2ccccc2)c2ccco2)cn1` (configuration not stated), the INHIBITION is 33.4%.
Under `COc1ccc(Cl)cc1CS(=O)(=O)Cc1nc(C2CC2)no1` stands -3.96%; under `CCN(Cc1cnn(C)c1)C[C@H]1CC[C@@H](Cc2ccc(CO)cc2)O1`, -5.78%; under `CN(C)Cc1cn2c(n1)CN(C(=O)Cc1ccsc1)CC2`, -15.6%.
In the case of `COCc1ccc(C(=O)N2CCCN(Cc3ccc(F)cc3)CC2)s1`, the INHIBITION is on record as 14.3%.
Regarding `CNC(=O)NC(=O)CCN1CCN(c2nccs2)CC1`, the INHIBITION came out at 11.9%.
In the case of `Cc1nc(CSCCC(=O)NCCNC(=O)OC(C)(C)C)cs1`, the INHIBITION is reported as -30.7%.
`Cc1cnn(CC2CCCN2C(=O)CCc2c(C)noc2C)c1` (configuration not stated): the INHIBITION worked out at 17.3%.
Regarding `COc1ccc(C2Nc3cc(Cl)ccc3C3=NCCN32)cc1OC` (configuration not stated), the INHIBITION was determined as 72.8%.
For `O=C(NC[C@]12COC[C@H]1CN(Cc1nccs1)C2)c1ccsc1`, the INHIBITION is 7.31%.
Under `Cc1ncccc1Oc1ncnc(N2CCC3(CCCO3)CC2)c1C` stands -5.12%; under `CCc1ccc(S(=O)(=O)N2CCN(CCn3ccnc3)CC2)cc1`, 51.2%; under `Cc1ccc(C#N)cc1NC(=O)NC1CCCN(c2ncccn2)C1` (configuration not stated), 42%.
With `COc1ccc2c(c1)OC1(CCN(Cc3ccc(F)cc3)CC1)CC2=O`, the INHIBITION is 51.6%.
In the case of `O=C(NCCCNc1ccc(C(F)(F)F)cn1)c1ccc(F)cc1F`, the INHIBITION came to -23.9%.
`Cn1c(=O)c2cc(C(=O)NCCOc3ccccc3)ccc2n(C)c1=O`: the INHIBITION is 33.7%.
In the case of `FC(F)(F)COc1cccc(-c2nc3c([nH]2)CCNC3)c1` it was 36.6%; in that of `CO[C@@H]1CO[C@@]2(CCCN(S(=O)(=O)c3ccccc3)C2)C1`, 40.4%.
For the compound `Cc1nc(CN(C)C2CCN(Cc3ccc4ccccc4n3)C2)no1` (configuration not stated), the INHIBITION is 70.1%.
For the compound `CNCC(=O)N1CC(c2cc(Nc3nc(C)cs3)nc(C)n2)C1`, the INHIBITION is listed as -47.8%.
Take `CS(=O)(=O)N1CCc2sc(C(=O)NCc3ccncc3)cc21`: the INHIBITION is reported as 41.1%.
Under `Cc1noc(C)c1CN1CC[C@@H](OCC2CC2)[C@@H](Cc2ccccc2)C1` stands 73.4%; under `CC(=O)c1cccc(NC(=O)c2cnc(N3CCN(C)CC3)nc2C)c1`, 7.83%; under `CSCCc1n[nH]c2c1CN(S(=O)(=O)c1cn(C)c(C)n1)CC2`, -10.8%.
Consider `CCC1(O)CCCN(c2nc(C(C)(C)C)nc3c2cnn3C)C1` (configuration not stated), for which the INHIBITION is reported as 48%.
With `COc1ccc(C(C(=O)O)N2CCC(Cn3cccn3)CC2)c(OC)n1` (configuration not stated), the INHIBITION was -40%.
For the compound `Cc1noc(C)c1CN1CCC2(CC1)NC(=O)CC2c1ccncc1` (configuration not stated), the INHIBITION was 25.5%.
For `CCc1cc(NCCCC2CCOC2)n2nccc2n1` (configuration not stated), the INHIBITION is recorded as 48.1%.
On to `CN(C)C(=O)CN1C[C@H]2CC[C@@H](C1)N(C(=O)CCn1cncn1)C2`, for which the INHIBITION is given as 56.8%.
On to `Cc1ccnc(C(Nc2nccc(-c3ccc(C)nc3C)n2)C2CC2)c1` (configuration not stated), for which the INHIBITION is given as 41.3%.
Turning to `CCCn1nc2c(cc1=O)CN(Cc1c(C)noc1C)CC2`, the INHIBITION is 2.69%.
For the compound `COc1nn(C)cc1C(=O)NCC1(O)CCc2ccccc2C1` (configuration not stated), the INHIBITION amounted to 36.5%.
Take `CC(C)c1nn(C)cc1CNCc1cccc(N(C)C)c1`: the INHIBITION is on record as 12.4%.
For the compound `CC(C)[C@H]1CN(C(=O)CC2CCC2)C[C@@H]1N(C)C`, the INHIBITION turned out to be 3.06%.
Turning to `CCc1ccc(NC(=O)Nc2c(O)oc3ccccc3c2=O)cc1`, the INHIBITION was found to be -11.4%.
For the compound `CCN1CCc2[nH]cnc2C12CCN(Cc1ccc3nsnc3c1)CC2`, the INHIBITION was 23.6%.
Under `O=C1CN(c2ccc(C(=O)N3CCc4ccccc43)cn2)CCN1` stands 49%.
For the compound `CCN(CC)CC(=O)NCCc1csc(N2CCCC2)n1`, the INHIBITION is on record as 9.48%.
Regarding `Cc1c[nH]c(CN2CCCn3nc(CNS(C)(=O)=O)cc3C2)n1`, the INHIBITION is on record as 66.6%.
Regarding `COCCOCC1(CNCc2ccc(F)cc2)C[C@@H](O)[C@@H](O)C1` (some centres not stated), the INHIBITION amounted to -43%.
As for `COc1ccc(C2Nc3ccccc3C3=NCCCN32)cc1OC` (configuration not stated), the INHIBITION was found to be 54%.
In the case of `Cc1cnn(CCNc2cnc3ccccc3n2)c1` it was -68.3%.
Take `COc1cccc(C2SCC(=O)Nc3n[nH]cc32)c1OC(C)C` (configuration not stated): the INHIBITION is 40%.
Turning to `CNc1nc(C(=O)N2CCCC(COc3ccc(F)cc3)C2)cs1` (configuration not stated), the INHIBITION amounted to 44.9%.
In the case of `CNC(=O)[C@@H](c1ccccc1OC)N1CCC[C@H]1C(=O)N1CC[C@@H](O)C1` it was -63.5%; in that of `Cc1ccc(C2(O)CCN(C(=O)c3ccc(S(N)(=O)=O)cc3)CC2)nc1`, 38%; in that of `c1ccc(OCCNC2CCCN(Cc3noc(C4CC4)n3)C2)cc1` (configuration not stated), -52.5%.
Turning to `Cc1cc(C[C@@H]2CCC[C@H]2NCc2cc(C)c(O)c(C)c2)on1`, the INHIBITION is on record as 26.7%.

The values above are taken from ChEMBL document CHEMBL4513216, “Probing the Open Global Health Chemical Diversity Library for Multistage-Active Starting Points for Next-Generation Antimalarials” (ACS Infect Dis, 2020).
